Consider 92 molecules from article PMC4336329 (PLoS ONE, 2015).

SMILES strings stand for the structures. Among all 310,000 compounds or so, about 2,200 (0.71%) showed an effect of 50% or more. The effect is printed as a negative number. The entries come from a sample that favours strong results as a whole.

The assay deals with human ether-à-go-go-related gene (hERG) potassium channel (human, UniProt Q12809). Description: primary screen, population patch clamp on CHO cells stably expressing hERG; higher = less effect of the substance.
human ether-à-go-go-related gene (hERG) potassium channel, sequence (Q12809 whole entry, looked up): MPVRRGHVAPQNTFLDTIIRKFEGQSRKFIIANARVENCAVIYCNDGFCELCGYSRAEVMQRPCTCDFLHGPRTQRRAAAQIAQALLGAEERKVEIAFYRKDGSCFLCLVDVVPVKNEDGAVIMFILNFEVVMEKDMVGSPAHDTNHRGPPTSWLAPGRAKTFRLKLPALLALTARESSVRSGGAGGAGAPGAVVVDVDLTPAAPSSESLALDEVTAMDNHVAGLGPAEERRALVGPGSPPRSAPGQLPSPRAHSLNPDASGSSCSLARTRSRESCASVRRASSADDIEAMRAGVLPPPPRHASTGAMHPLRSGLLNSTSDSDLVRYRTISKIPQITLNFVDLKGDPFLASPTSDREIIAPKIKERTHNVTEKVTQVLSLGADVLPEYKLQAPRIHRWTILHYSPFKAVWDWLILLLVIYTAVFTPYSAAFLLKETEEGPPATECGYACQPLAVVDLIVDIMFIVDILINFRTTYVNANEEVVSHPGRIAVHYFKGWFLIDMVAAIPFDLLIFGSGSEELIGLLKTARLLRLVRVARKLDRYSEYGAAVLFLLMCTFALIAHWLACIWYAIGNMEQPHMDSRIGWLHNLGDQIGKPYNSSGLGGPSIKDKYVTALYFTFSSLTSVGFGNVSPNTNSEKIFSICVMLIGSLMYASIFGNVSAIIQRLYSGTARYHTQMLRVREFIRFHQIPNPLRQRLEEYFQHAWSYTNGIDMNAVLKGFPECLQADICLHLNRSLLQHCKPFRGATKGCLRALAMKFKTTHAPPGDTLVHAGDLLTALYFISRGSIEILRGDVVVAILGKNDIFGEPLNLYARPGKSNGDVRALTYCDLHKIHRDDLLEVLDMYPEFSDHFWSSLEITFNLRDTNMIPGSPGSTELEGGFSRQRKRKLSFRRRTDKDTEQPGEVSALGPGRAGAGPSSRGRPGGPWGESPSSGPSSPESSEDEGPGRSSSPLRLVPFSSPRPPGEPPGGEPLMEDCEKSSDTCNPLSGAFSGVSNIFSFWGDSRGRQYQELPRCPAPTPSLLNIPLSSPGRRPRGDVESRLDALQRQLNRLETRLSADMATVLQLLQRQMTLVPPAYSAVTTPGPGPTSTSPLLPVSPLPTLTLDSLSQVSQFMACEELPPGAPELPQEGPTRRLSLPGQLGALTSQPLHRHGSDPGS
Turning to `COc1ccc(CCNCC(O)COc2cccc(Br)c2)cc1OC` (centres unmarked), the “hERG current change (%, negative = inhibition) at 1uM” value worked out at -39.5%.

Turning to `Brc1cccc(CNc2nc3ccccc3n2CCN2CCCCC2)c1`, the “hERG current change (%, negative = inhibition) at 1uM” value is reported as -0.507%. The same measure for `CCOC(=O)CNC(=O)c1cc2c(=O)[nH]c3ccc(C)cc3c2s1`: 11.1%. On to `O=C(O)C(=O)O.c1ccc(-c2ccccc2OCCOCCN2CCCCC2)cc1`, for which the “hERG current change (%, negative = inhibition) at 1uM” value is -18.9%.

As for `CCN(CC(=O)Nc1ccc(NC(C)=O)cc1)C(=O)c1cc2c(s1)CCCCC2`, the “hERG current change (%, negative = inhibition) at 1uM” value is listed as 2.11%. The same measure for `CCOC(=O)C1(CCCc2ccccc2)CCN(C(=O)COC)CC1`: 10.5%; for `O=S(=O)(c1cccc(Br)c1)N1CCN(c2ccnc3cc(Cl)ccc23)CC1`: 10.2%. The result for `CC1CCCN(CCCNC(=O)c2nn(C)c3c2CSc2ccccc2-3)C1` (centres unmarked) reads -66.2%; that for `Cn1c(=O)[nH]c(=O)c2c1nc(N1CCCCCC1)n2CCSc1nc2ccccc2o1`, 7.86%; that for `Cl.N=c1n(CCN2CCOCC2)c2ccccc2n1CC(O)COc1ccccc1` (centres unmarked), -3.77%. The same measure for `Cc1cc(=S)[nH]c2c(C)cccc12`: 15.9%. In the case of `O=C(Nc1cccc(-c2cccc(F)c2)c1)C1CCN(C2CCOCC2)CC1`, the “hERG current change (%, negative = inhibition) at 1uM” value was -67.8%. The same measure for `Cc1ccc(C(=O)Nc2cccc(C(=O)N3CCOCC3)c2)cc1`: 3.75%; for `O=C(/C=C/c1cccnc1)c1cc(F)ccc1O`: 8.59%. The same measure for `COc1ccccc1N1CCN(Cc2ccc(F)cc2)CC1`: 6.42%. For `CN(C)c1nc2ccccc2c(N)c1-c1ccccc1.O=C(O)C(=O)O`, the “hERG current change (%, negative = inhibition) at 1uM” value came to -39.7%. The result for `COc1ccc(C(=O)Nc2ccnn2C2CCN(CCC(C)c3ccc(C)o3)CC2)cc1` (centres unmarked) reads -18%.

Take `CC(C)CCN1C(Nc2ccccc2)=NC[C@@H]1Cc1ccccc1`: the “hERG current change (%, negative = inhibition) at 1uM” value is listed as -15%.

As for `COc1ccc(/C=C/CN2CCCC(CO)(Cc3cccc(Cl)c3)C2)cc1` (centres unmarked), the “hERG current change (%, negative = inhibition) at 1uM” value turned out to be 3.25%.

As for `CCOC(=O)Cn1c(=O)oc2cc(S(=O)(=O)N(C)c3cccc(C)c3)ccc21`, the “hERG current change (%, negative = inhibition) at 1uM” value is -1.77%.

With `CCN(Cc1nc2ccccc2c(=O)[nH]1)Cc1cc(=O)oc2cc(C)c(C)cc12`, the “hERG current change (%, negative = inhibition) at 1uM” value was found to be -25.2%. Turning to `O=C(Nc1ccc2oc(-c3ccc4ccccc4c3)nc2c1)c1ccc2c(c1)OCCO2`, the “hERG current change (%, negative = inhibition) at 1uM” value is 16.3%.

With `Cn1c(CCN2CCCC2)nc2cc(NS(=O)(=O)c3ccc(Cl)cc3)ccc21`, the “hERG current change (%, negative = inhibition) at 1uM” value is -62%.

For `CC(C(=O)NC(=O)NC1CCCCC1)N(C)CC(=O)Nc1ccc(F)c(F)c1F` (centres unmarked), the “hERG current change (%, negative = inhibition) at 1uM” value is listed as 12.1%. Consider `CCN1CCN(c2ccc(NC(=O)c3cccc(F)c3)cc2Cl)CC1`, for which the “hERG current change (%, negative = inhibition) at 1uM” value was -8.27%. The same measure for `Cc1c(-c2ccccc2)oc2c(C(=O)OCC(=O)Nc3cccc(F)c3)cccc2c1=O`: 5.94%; for `O=C1c2ccc3c4c(ccc(c24)C(=O)N1NC(=O)C(F)(F)F)CC3`: 10.1%; for `Cc1ccc(C(=O)N/C(=C\c2cccc([N+](=O)[O-])c2)C(=O)NCc2ccncc2)cc1`: -65.3%.

With `CCN(C(=O)CSc1nnc(NC2CCCCC2)s1)C1CCS(=O)(=O)C1` (centres unmarked), the “hERG current change (%, negative = inhibition) at 1uM” value was determined as 2.2%. The result for `CCOC(=O)C1(CCOc2ccccc2)CCN(Cc2ccc(O)cc2)CC1` reads -84.8%; that for `Nc1nc(CN2CCN(c3ccccc3F)CC2)nc(Nc2ccccc2)n1`, 0.21%.

For the molecule `COc1ccccc1NC(=O)N1CCCC1C(=O)Nc1ccc2c(c1)OCO2` (centres unmarked), the “hERG current change (%, negative = inhibition) at 1uM” value is given as 2.76%. The result for `COc1ccc(NC(=O)CN2CCN(CC(=O)Nc3ccc(F)cc3)CC2)c(OC)c1` reads -83.3%; that for `COc1cccc(NC(=O)Cn2nc(Cc3cccnc3)c3ccccc3c2=O)c1`, -8.3%.

In the case of `CCOC(=O)c1cnc2ccc(OC)cc2c1NCCc1ccc(OC)c(OC)c1`, the “hERG current change (%, negative = inhibition) at 1uM” value was -69.5%. The result for `COCCCN1CCN(c2nnc3n2-c2sc(Br)cc2C(c2ccccc2Cl)=NC3)CC1.CS(=O)(=O)O` reads -11.9%; that for `Cc1ccc(-c2cc3ccccc3nc2N2CCOCC2)cc1`, 9.78%; that for `Cc1cc(N2CCN(c3ccccc3)CC2)nc(-n2nc(C)cc2C)n1`, -51%. Take `COc1ccc(OCC(=O)Nc2c(C(=O)N3CCC(N4CCCCC4)CC3)oc3ccccc23)cc1`: the “hERG current change (%, negative = inhibition) at 1uM” value is given as -82.8%. The same measure for `c1ccc(-c2oc3ncnc(NCCCN4CCOCC4)c3c2-c2ccccc2)cc1`: 0.244%.

For `CCOc1ccc(NC(=O)c2c3c(nc4ccccc24)CCC3)cc1`, the “hERG current change (%, negative = inhibition) at 1uM” value is recorded as 10.9%.

For `Fc1cccc(CCN2CCNC[C@@H]2CC2CCCCC2)c1`, the “hERG current change (%, negative = inhibition) at 1uM” value is 1.12%.

As for `COCCNC(=O)c1ccccc1NC(=O)c1ccccc1N(C)S(=O)(=O)c1ccc(C)cc1`, the “hERG current change (%, negative = inhibition) at 1uM” value is 8.36%. For the molecule `O=C(Nc1ccccc1N1CCN(C(=O)c2ccccc2)CC1)c1ccc(Cl)cc1`, the “hERG current change (%, negative = inhibition) at 1uM” value is given as -7.21%. For `CC1OC2(OC1C)C(=O)Nc1ccccc12` (centres unmarked), the “hERG current change (%, negative = inhibition) at 1uM” value is recorded as 6.93%.

On to `O=C(NCCOc1ccccc1)C1CCC(=O)N(CCc2ccc(Cl)cc2)C1` (centres unmarked), for which the “hERG current change (%, negative = inhibition) at 1uM” value is on record as -45%.

`CCOc1ccccc1CN1CCN(C2CCSCC2)CC1CCO` (centres unmarked): the “hERG current change (%, negative = inhibition) at 1uM” value is reported as -7.19%. The result for `Cc1ccc(S(=O)(=O)N2CCCC(C(=O)NNCC(=O)Nc3cc(F)ccc3F)C2)cc1` (centres unmarked) reads -0.56%. The same measure for `Cc1ccc(CN2CCC(NC(=O)c3ccccc3)CC2)cc1`: -52.8%. Consider `COc1ccc(OCc2cc(C(=O)N(C)CC3CCCCO3)no2)c(Cl)c1` (centres unmarked), for which the “hERG current change (%, negative = inhibition) at 1uM” value was -1.77%. With `Cl.NCCCCC(=O)O`, the “hERG current change (%, negative = inhibition) at 1uM” value was 11.5%.

Turning to `COc1ccc(CNC(=O)CSc2n[nH]c(N)n2)cc1OC`, the “hERG current change (%, negative = inhibition) at 1uM” value is given as -73.4%. Regarding `CCN(CC(=O)NCc1ccc(Cl)cc1)C(=O)/C=C/c1ccccc1`, the “hERG current change (%, negative = inhibition) at 1uM” value was found to be -1.79%.

As for `COc1cc(C(C)=O)ccc1OCCN1CCC(Cc2ccccc2)CC1.O=C(O)C(=O)O`, the “hERG current change (%, negative = inhibition) at 1uM” value was -93.3%.

On to `COc1cc(OC)cc(C(=O)Nc2cccc3cccnc23)c1`, for which the “hERG current change (%, negative = inhibition) at 1uM” value is 19.3%. The same measure for `Br.CCCCCCCCn1c2c(c(=N)c3c1CCC3)CCCC2`: -84.6%. The same measure for `CCN(CC)CCSc1nc2ccccc2n1Cc1ccccc1.Cl`: -79%; for `O=C(Cn1ccc([N+](=O)[O-])n1)N1CCCCCC1`: 13.1%; for `NC(=O)C1(c2ccccc2)CCC(=O)N1c1ccccc1` (centres unmarked): 14.8%. With `Cc1ccc(-c2csc(NC(=S)NC(=O)/C=C/c3ccco3)n2)cc1`, the “hERG current change (%, negative = inhibition) at 1uM” value was 23.2%. Take `C=CCNC(=O)c1ccccc1NS(=O)(=O)c1ccc(SC)cc1`: the “hERG current change (%, negative = inhibition) at 1uM” value is 10.5%. The same measure for `Cc1cccn2c(=O)c3cc(C#N)c(=NC(=O)c4cccs4)n(CCCOC(C)C)c3nc12`: -26.1%. As to `N#Cc1c2c(c(Nc3ccccc3)n3c1nc1ccccc13)CCC2`, the “hERG current change (%, negative = inhibition) at 1uM” value is listed as 10.4%. The result for `COc1ccc(CC2(CO)CCN(Cc3cnn(C)c3C)CC2)cc1` reads 6.81%; that for `Br.O=[N+]([O-])c1ccc(CSC2=NCCN2)cc1`, 8.87%.

Consider `CCC(=O)N1CCc2cc(S(=O)(=O)NC(C(=O)NCc3ccc(C)cc3)C(C)C)ccc21` (centres unmarked), for which the “hERG current change (%, negative = inhibition) at 1uM” value is listed as 1.57%. On to `O=C(CN1C(=O)CSC1=O)N1CCCC(Nc2ccc(F)cc2)C1` (centres unmarked), for which the “hERG current change (%, negative = inhibition) at 1uM” value was 11.5%.

Consider `O=C(N/C(=C/c1ccc([N+](=O)[O-])cc1)C(=O)N1CCOCC1)c1ccco1`, for which the “hERG current change (%, negative = inhibition) at 1uM” value worked out at -34.6%.

`CCCCn1c(=N)n(CC(O)COc2ccc(C)cc2)c2ccccc21.Cl` (centres unmarked): the “hERG current change (%, negative = inhibition) at 1uM” value is given as -77%. For the molecule `O=C1OCCC1Sc1nc2ccccc2c(=O)n1Cc1ccc(F)cc1` (centres unmarked), the “hERG current change (%, negative = inhibition) at 1uM” value is on record as -37.5%. In the case of `COC(=O)C1=C(CSCc2ccco2)NC(=O)NC1c1cc(C)ccc1C` (centres unmarked), the “hERG current change (%, negative = inhibition) at 1uM” value is -8.26%.

As to `CCn1ncc(CN2CCC(Oc3cc(C(=O)NC4CC4)ccc3OC)CC2)c1C`, the “hERG current change (%, negative = inhibition) at 1uM” value came out at 1.05%. Regarding `CC(C)(C)CN1CCNC(=O)C1CC(=O)NCCc1cnn(-c2ccccc2)c1` (centres unmarked), the “hERG current change (%, negative = inhibition) at 1uM” value is on record as 5.53%. The same measure for `COc1cccc(N2CCN(C(=O)Cn3c(=O)oc4ccccc43)CC2)c1`: 4.28%; for `COc1ccc(-n2c(SCC(=O)Nc3nc(C)cs3)nnc2-c2ccoc2C)cc1`: -85%; for `CC(=O)Nc1ccc(SCC(=O)Nc2ccccc2Oc2ccccc2)cc1`: 3.2%. The result for `COc1ccc(C(OCC(O)CN(C)C2CCCCC2)c2ccc(OC)cc2)cc1` (centres unmarked) reads -29.3%; that for `Cc1ccccc1Nc1nc(N)nc(CSc2nc3ccccc3c(=O)n2C)n1`, 9.44%; that for `Clc1ccc(C2=C3CCCCn4c(-c5ccccc5)c[n+](c43)C2)cc1.[Br-]`, -83.1%.

For the molecule `CCOC(=O)CSc1nc(Cc2ccccc2)nc2ccccc12`, the “hERG current change (%, negative = inhibition) at 1uM” value is reported as 3.08%.

Regarding `Cc1ccc(OCCNC(=O)CNC(=O)c2ccc(C)c(C)c2)cc1`, the “hERG current change (%, negative = inhibition) at 1uM” value is reported as 4.24%. With `O=C(COc1ccc(Cl)cc1)N1CCN(Cc2ccccc2)CC1`, the “hERG current change (%, negative = inhibition) at 1uM” value is 3.32%. As to `COc1ccc(C2c3ccc4ccccc4c3Oc3ncn(CCO)c(=N)c32)cc1OC` (centres unmarked), the “hERG current change (%, negative = inhibition) at 1uM” value is on record as -13.9%. With `CCOc1ccc(N(CC(=O)NC2CCCCC2)C(=O)CNC(=O)c2ccco2)cc1`, the “hERG current change (%, negative = inhibition) at 1uM” value is reported as -5.99%.

`CCCC(=O)Nc1ccc(NC(=O)c2ccccc2F)cn1`: the “hERG current change (%, negative = inhibition) at 1uM” value turned out to be 11.2%.

Regarding `COC(=O)c1cc(S(=O)(=O)NCC2CCN(Cc3ccc(C)cc3)CC2)c[nH]1`, the “hERG current change (%, negative = inhibition) at 1uM” value is -63%.

In the case of `CN(C)CCCN=Cc1c(-c2ccccc2)[nH]n(-c2nc3ccccc3s2)c1=O`, the “hERG current change (%, negative = inhibition) at 1uM” value is recorded as -58.1%. The result for `COc1ccc(CCn2c(=N)c(C(=O)NCCN3CCOCC3)cc3c(=O)n4ccccc4nc32)cc1OC` reads 10.4%; that for `COCCC(=O)N1CCC(Oc2ccc(C(=O)N(C)CCCC3CCCC3)cc2)CC1`, -1.26%; that for `COc1ccc(CNC(=O)c2cc3c(=O)n4ccccc4nc3n(CC3CCCO3)c2=N)cc1` (centres unmarked), -80.4%. For `CCOC(=O)C1(CCc2ccccc2)CCN(Cc2nccn2CC)CC1`, the “hERG current change (%, negative = inhibition) at 1uM” value amounted to -47.2%. The same measure for `CN(C)c1ccc(/C=C(/NC(=O)c2ccccc2)C(=O)NCCN2CCOCC2)cc1`: 16.1%.
